# About 83,000 compounds went through this panel and 20% of them were active in at least one assay; those are over-represented in the sample as a whole.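 Percent growth is the endpoint: 0 to 100 indicates growth inhibition (40 means 60% inhibition), 0 means no net growth, and negative values indicate cell death.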 The source made the active and inactive calls. How the source made its calls: active means growth percent below 10; inactive means the rest.
# Test system: HL-60(TB) leukemia
# Assay: NCI-60 one-dose screen, 48 h (100 = growth as untreated, 0 = no growth, -100 = all killed)
# Conditions: 10 µM unless noted
row,Compound,growth
1,c1ccc(CCc2ccccc2-c2cc(-c3ccccc3)on2)cc1,76.2% (inactive)
2,Cn1cc(-c2nc(-c3c[nH]c4ncccc34)cs2)c2cc(Cl)ccc21,55.8% (inactive)
3,COc1nc(/C=C\Nc2ccc3c(c2)OCCOCCOCCOCCO3)nc(OC)n1,65.4% (inactive)
4,O=C1C=CC2(NN=C(c3ccccc3)N2c2cccc(Cl)c2)C(Cl)=C1 (stereo not given),33% (inactive)
5,NNC(=O)c1ccc(-n2nc(-c3ccccc3)c3ccccc32)cc1,93% (inactive)
6,O=c1oc2ccc(I)cc2c(=O)n1-c1ccc(Cl)cc1F,-47.1% (active)
7,C=C1C(=O)O[C@H]2[C@H]1CC/C(Cn1cc(Cn3ccc4cc(Cl)ccc43)nn1)=C\CC[C@@]1(C)O[C@@H]21,-37.7% (active)
8,S=c1nc(CS)[nH]c2ccccc12,101% (inactive)
9,CCCCNC(=O)Oc1ccc(/C(=C(/C)Cc2ccc(OC)cc2)c2ccc(OCCN3CCCCCC3)cc2)cc1,33.9% (inactive)
10,C=C[C@@H]1C[C@H](O)Cc2cc(F)ccc2N1,-2.59% (active)
11,OCCNc1nc(Nc2ccc(Cl)c(Cl)c2)nc2ccccc12,44.4% (inactive)
12,CC(C)(C)Nc1c(-c2c3ccccc3cc3ccccc23)nc2ccccn12,74.4% (inactive)
13,CCN1CCN(c2cc(C(=O)Nc3cccc(Nc4ccc5c(OC)cccc5n4)c3)cc(C(F)(F)F)c2)CC1,62.6% (inactive)
14,CCC/C(=N\NC(N)=O)C(OC)OC,86.5% (inactive)
15,CC(C)CN(C(=O)c1ccc(Cl)cc1)c1c(N)n(CC(C)C)c(=O)[nH]c1=O,90.8% (inactive)
16,O=C1/C(=C/c2ccccc2)SC(=Nc2ccccc2)N1Nc1ccccc1,-7.82% (active)
17,Cc1cccc[n+]1CCC[n+]1ccccc1C,86.4% (inactive)
18,Cc1cccc(CC(=O)c2ccccc2)n1,86.9% (inactive)
19,Cc1ccc([N+](=O)[O-])cc1NC(=O)Nc1cccc(F)c1,58.7% (inactive)
20,CN1CCN(Cc2ccc(NC(=O)c3cncc(C#Cc4cncn5ccnc45)c3)cc2C(F)(F)F)CC1,20.2% (inactive)

row,Compound,growth
1,CCN(CC)CCCC(Nc1c2ccc(Cl)cc2nc2ccc(OC)cc12)c1ccncc1 (stereo not given),101% (inactive)
2,COc1cc(/C=C/C(=O)c2cccnc2Nc2ccc(F)cc2)cc(OC)c1OC,5.42% (active)
3,COc1cc(/C=C2\COc3ccc(O)cc3C2=O)cc(OC)c1,18.4% (inactive)
4,Cc1cc(O)c(C2=NN(c3ccc(S(N)(=O)=O)cc3)C(/C=C/c3ccccc3)C2)cc1Cl (stereo not given),89.7% (inactive)
5,N#CC1=C(N2CCOCC2)NC2c3ccccc3Sc3ccccc3N2C1=N (stereo not given),89.8% (inactive)
6,CC(=O)[C@@]1(O)[C@H](C)C[C@H]2[C@@H]3C=C(C)C4=Cc5c(cnn5-c5ccccc5)C[C@]4(C)[C@H]3[C@@H](O)C[C@@]21C,-16% (active)
7,CC(=O)O[C@H]1Cc2c([nH]c3ccccc23)[C@@H](c2ccc(Cl)cc2)N1C(=O)CCNC(C)(C)C,16.6% (inactive)
8,Cc1c(-c2csc(-n3nc(C(F)(F)F)cc3C(F)(F)F)n2)no[n+]1[O-],97% (inactive)
9,CCc1cccc2c1S/C(=C/c1ccc(OC)cc1)C2=O,5.21% (active)
10,CCN(Cc1cccc(S(=O)(=O)[O-])c1)c1ccc(C(=C2C=CC(=[N+](CC)Cc3cccc(S(=O)(=O)O)c3)C=C2)c2ccccc2S(=O)(=O)O)cc1,104% (inactive)
11,O=C(Cn1cc(COc2ncnc3c2cnn3-c2ccccc2)nn1)Nc1cccc2ccccc12,101% (inactive)
12,Cn1c(-c2ccccc2)c(/C=C/C2=[N+](C)c3ccccc3C2(C)C)c2ccccc21,-52.5% (active)
13,c1ccc2oc(-c3cnc4nonc4n3)cc2c1,90.9% (inactive)
14,Cc1c(C(=O)N[C@@H](Cc2ccccc2)C(=O)C(=O)NCc2ccc(F)cc2)[nH]c2ccccc2c1=O,96.8% (inactive)
15,O=C1/C=C/[C@@H](O)[C@@H]2C[C@@H](O)C[C@H]2/C=C/CCC[C@H](C(F)(F)F)O1,-32.7% (active)
16,CC(=O)C1N=NCC1c1ccccc1 (stereo not given),96.8% (inactive)
17,COC(=O)c1cc(Br)ccc1O,97.8% (inactive)
18,O=C1C=CC(=O)N1c1ccc(O)cc1,112% (inactive)
19,C/C(Cc1ccccc1)=N\O,13.8% (inactive)
20,C=C(C)C1CCC(=C)C2CCC3(C)OC12/C=C(/COC(C)=O)CCC3O (stereo not given),90.8% (inactive)
